# Results published in PMC7862700, “An all-to-all approach to the identification of sequence-specific readers for epigenetic DNA modifications on cytosine”.
# Assays:
# Test in all cases: DAPPL (digital affinity profiling via proximity ligation, sequencing); 10 mM Tris-HCl pH 7.5, 50 mM NaCl, 1 mM DTT, 4% glycerol, room temperature, 30 min; GST-TFs on glutathione beads, 16-mer random dsDNA library, 0.1% formaldehyde crosslink after washing; high values mean tight binding
# [1] = target: T1, FLI1 (Homo sapiens, UniProt Q01543 1-452); details: protein: recombinant; tags: N-terminal GST; dsDNA, one strand shown
# T1 sequence: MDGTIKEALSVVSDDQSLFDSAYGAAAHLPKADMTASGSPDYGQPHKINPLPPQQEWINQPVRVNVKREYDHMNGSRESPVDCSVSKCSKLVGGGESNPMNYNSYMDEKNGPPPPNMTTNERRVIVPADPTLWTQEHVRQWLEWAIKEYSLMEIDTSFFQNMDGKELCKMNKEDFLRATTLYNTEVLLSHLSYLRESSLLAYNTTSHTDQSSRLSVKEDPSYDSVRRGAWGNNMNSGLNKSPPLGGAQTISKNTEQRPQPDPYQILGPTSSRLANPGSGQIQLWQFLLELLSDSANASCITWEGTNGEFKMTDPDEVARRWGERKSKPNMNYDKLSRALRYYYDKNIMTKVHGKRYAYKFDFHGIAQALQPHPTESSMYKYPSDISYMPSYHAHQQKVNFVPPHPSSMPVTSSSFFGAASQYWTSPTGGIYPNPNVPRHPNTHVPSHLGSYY
# Method in brief: (§1)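 Each value of binding signal is a hexamer's read frequency for a factor divided by the same hexamer's frequency in the tag-only sample. Barcoded, bead-captured GST fusions of human transcription factors made in yeast were pooled with that sample and incubated with 200 nmole of a random double-stranded 16-mer DNA library in Tris/NaCl/DTT/glycerol buffer at room temperature for 30 min. Washing, 0.1% formaldehyde crosslinking, proximity ligation, PCR and Illumina NextSeq500 sequencing followed.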
# [2] = target: T2, ELK1 (Homo sapiens, UniProt P19419 1-428); details: protein: recombinant; tags: N-terminal GST; dsDNA, one strand shown
# T2 sequence: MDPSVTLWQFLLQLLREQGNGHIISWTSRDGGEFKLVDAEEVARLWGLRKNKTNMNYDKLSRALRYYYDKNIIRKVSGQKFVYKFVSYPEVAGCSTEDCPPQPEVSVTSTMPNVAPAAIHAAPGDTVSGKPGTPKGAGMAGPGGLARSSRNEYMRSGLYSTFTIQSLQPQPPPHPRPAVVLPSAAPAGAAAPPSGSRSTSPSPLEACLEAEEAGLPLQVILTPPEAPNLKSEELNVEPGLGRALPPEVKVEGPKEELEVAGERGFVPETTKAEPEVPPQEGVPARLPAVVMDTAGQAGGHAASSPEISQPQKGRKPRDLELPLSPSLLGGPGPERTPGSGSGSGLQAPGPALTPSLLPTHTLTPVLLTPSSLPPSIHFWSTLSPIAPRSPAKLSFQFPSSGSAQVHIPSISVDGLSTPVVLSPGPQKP
# Method in brief: as §1
# [3] = target: T3, GABPA (Homo sapiens, UniProt Q06546 1-454); details: protein: recombinant; tags: N-terminal GST; dsDNA, one strand shown
# T3 sequence: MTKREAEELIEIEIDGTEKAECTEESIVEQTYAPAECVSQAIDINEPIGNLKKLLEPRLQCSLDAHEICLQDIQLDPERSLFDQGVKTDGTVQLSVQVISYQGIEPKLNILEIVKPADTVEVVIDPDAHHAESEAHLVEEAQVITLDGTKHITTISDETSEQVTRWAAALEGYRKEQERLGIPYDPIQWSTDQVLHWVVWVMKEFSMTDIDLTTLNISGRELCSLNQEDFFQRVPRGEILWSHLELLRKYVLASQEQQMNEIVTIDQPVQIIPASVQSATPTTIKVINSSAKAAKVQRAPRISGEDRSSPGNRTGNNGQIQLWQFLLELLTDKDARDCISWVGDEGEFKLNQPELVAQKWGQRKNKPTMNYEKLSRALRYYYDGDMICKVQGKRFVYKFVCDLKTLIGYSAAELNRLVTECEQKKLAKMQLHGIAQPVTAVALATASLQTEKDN
# Method in brief: as §1
# [4] = target: T4, ERG (Homo sapiens, UniProt P11308 1-479); details: protein: recombinant; tags: N-terminal GST; dsDNA, one strand shown
# T4 sequence: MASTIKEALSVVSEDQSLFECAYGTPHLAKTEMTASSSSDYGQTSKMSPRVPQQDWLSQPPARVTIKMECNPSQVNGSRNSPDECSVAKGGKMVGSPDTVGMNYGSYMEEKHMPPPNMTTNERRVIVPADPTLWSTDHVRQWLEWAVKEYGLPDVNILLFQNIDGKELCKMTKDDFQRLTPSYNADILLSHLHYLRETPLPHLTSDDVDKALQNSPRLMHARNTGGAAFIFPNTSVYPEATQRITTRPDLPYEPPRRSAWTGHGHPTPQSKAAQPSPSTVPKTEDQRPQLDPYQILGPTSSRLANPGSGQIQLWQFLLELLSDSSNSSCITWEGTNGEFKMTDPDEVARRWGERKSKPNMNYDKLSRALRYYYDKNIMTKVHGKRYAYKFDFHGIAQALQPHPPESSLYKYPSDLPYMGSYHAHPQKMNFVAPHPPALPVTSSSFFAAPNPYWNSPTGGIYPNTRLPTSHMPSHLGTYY
# Method in brief: as §1
# [5] = target: ELF1 (Homo sapiens, UniProt P32519 1-619); details: protein: recombinant; tags: N-terminal GST; dsDNA, one strand shown
# Method in brief: as §1
# [6] = target: T5, EHF (Homo sapiens, UniProt Q9NZC4 1-300); details: protein: recombinant; tags: N-terminal GST; dsDNA, one strand shown
# T5 sequence: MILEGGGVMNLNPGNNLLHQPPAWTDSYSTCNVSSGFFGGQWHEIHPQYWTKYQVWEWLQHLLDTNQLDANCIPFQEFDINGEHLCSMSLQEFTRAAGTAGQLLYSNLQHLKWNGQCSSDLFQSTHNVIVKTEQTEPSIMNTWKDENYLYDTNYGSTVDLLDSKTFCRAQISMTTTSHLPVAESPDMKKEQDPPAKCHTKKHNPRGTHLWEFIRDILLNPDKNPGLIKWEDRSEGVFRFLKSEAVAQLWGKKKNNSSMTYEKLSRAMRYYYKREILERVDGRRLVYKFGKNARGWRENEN
# Method in brief: as §1
# [7] = target: SPI1 (Homo sapiens, UniProt P17947 1-270); details: protein: recombinant; tags: N-terminal GST; dsDNA, one strand shown
# Method in brief: as §1
# [8] = target: SPIB (Homo sapiens, UniProt Q01892 1-262); details: protein: recombinant; tags: N-terminal GST; dsDNA, one strand shown
# Method in brief: as §1
# [9] = target: T6, ELK3 (Homo sapiens, UniProt P41970 1-407); details: protein: recombinant; tags: N-terminal GST; dsDNA, one strand shown
# T6 sequence: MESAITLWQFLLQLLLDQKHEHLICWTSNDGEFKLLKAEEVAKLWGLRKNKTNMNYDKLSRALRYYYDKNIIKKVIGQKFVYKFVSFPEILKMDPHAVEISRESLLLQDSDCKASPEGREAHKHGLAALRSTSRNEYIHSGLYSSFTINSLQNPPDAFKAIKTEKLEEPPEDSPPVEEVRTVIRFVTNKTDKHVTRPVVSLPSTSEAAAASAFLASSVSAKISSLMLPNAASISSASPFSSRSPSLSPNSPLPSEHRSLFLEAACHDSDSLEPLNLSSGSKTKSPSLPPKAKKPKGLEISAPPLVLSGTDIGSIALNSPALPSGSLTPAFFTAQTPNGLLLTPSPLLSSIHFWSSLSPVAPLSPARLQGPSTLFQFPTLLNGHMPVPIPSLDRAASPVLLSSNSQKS
# Method in brief: as §1
# [10] = target: T7, FEV (Homo sapiens, UniProt Q99581 1-238); details: protein: recombinant; tags: N-terminal GST; dsDNA, one strand shown
# T7 sequence: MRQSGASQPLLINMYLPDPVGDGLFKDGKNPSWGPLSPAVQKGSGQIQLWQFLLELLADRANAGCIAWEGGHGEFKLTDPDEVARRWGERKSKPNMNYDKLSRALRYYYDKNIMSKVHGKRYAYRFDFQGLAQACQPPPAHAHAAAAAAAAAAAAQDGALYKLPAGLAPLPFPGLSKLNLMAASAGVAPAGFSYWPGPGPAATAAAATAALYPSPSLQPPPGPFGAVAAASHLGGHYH
# Method in brief: as §1
# [11] = target: ETV5 (Homo sapiens, UniProt P41161 1-510); details: protein: recombinant; tags: N-terminal GST; dsDNA, one strand shown
# Method in brief: as §1
# [12] = target: HSF1 (Homo sapiens, UniProt Q00613 1-529); details: protein: recombinant; tags: N-terminal GST; chain copies: 3; dsDNA, one strand shown
# Method in brief: as §1
# [13] = target: T8, SPIC (Homo sapiens, UniProt Q8N5J4 1-248); details: protein: recombinant; tags: N-terminal GST; dsDNA, one strand shown
# T8 sequence: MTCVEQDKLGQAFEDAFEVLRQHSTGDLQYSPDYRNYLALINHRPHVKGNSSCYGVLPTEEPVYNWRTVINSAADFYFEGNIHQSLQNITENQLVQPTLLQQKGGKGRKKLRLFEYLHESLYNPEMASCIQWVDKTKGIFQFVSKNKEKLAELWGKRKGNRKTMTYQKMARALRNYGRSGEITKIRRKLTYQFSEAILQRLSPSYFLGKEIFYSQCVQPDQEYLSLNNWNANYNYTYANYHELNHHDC
# Method in brief: as §1
# [14] = target: ELF4 (Homo sapiens, UniProt Q99607 1-663); details: protein: recombinant; tags: N-terminal GST; dsDNA, one strand shown
# Method in brief: as §1
# [15] = target: T9, ELK4 (Homo sapiens, UniProt P28324-2 1-405); details: protein: recombinant; tags: N-terminal GST; dsDNA, one strand shown
# T9 sequence: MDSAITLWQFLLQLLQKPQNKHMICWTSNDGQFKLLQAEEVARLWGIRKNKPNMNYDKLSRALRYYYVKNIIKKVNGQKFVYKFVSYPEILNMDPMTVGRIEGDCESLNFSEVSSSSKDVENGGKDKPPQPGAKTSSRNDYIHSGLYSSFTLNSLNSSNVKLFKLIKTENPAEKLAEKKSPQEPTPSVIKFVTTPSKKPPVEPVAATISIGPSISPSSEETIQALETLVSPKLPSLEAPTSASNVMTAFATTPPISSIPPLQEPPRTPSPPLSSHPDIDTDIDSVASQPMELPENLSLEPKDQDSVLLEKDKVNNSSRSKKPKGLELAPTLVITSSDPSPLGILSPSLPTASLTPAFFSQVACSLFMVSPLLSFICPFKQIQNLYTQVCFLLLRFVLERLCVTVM
# Method in brief: as §1
# [16] = target: T10, ETV2 (Homo sapiens, UniProt O00321 1-342); details: protein: recombinant; tags: N-terminal GST; dsDNA, one strand shown
# T10 sequence: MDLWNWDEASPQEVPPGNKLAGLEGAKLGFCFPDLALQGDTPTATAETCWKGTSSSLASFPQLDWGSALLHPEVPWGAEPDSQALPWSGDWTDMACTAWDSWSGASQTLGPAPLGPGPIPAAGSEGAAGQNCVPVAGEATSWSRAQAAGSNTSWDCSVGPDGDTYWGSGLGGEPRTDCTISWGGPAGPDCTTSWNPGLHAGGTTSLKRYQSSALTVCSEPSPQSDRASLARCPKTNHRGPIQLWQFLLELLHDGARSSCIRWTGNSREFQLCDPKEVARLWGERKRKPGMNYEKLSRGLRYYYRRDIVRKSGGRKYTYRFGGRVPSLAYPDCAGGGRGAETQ
# Method in brief: as §1
# [17] = target: T11, ELF3 (Homo sapiens, UniProt P78545 1-371); details: protein: recombinant; tags: N-terminal GST; dsDNA, one strand shown
# T11 sequence: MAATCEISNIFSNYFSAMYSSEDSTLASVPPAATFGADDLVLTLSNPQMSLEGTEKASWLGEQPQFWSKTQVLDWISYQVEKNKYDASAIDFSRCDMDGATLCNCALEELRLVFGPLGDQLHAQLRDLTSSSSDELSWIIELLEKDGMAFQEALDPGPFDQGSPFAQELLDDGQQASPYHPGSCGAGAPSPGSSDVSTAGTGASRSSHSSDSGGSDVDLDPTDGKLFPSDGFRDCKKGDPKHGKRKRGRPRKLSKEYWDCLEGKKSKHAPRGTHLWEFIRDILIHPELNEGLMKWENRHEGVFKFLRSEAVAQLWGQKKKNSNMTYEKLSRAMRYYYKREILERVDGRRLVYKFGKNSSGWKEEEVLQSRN
# Method in brief: as §1
# [18] = target: ETV1 (Homo sapiens, UniProt P50549 1-477); details: protein: recombinant; tags: N-terminal GST; dsDNA, one strand shown
# Method in brief: as §1
# ETV1, sequence (P50549 whole entry): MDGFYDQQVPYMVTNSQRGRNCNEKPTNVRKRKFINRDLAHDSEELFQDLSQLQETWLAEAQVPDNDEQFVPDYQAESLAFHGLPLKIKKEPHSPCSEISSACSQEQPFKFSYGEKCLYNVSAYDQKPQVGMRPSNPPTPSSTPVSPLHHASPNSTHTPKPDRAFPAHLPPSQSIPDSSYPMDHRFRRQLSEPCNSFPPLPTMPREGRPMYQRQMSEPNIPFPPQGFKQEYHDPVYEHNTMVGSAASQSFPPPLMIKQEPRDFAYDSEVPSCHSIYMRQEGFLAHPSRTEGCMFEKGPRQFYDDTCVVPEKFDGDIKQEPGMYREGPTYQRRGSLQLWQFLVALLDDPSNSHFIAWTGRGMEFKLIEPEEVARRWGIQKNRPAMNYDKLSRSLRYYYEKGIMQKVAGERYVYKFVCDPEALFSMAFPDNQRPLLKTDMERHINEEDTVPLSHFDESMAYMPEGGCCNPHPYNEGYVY
# ELF1, sequence (P32519 whole entry): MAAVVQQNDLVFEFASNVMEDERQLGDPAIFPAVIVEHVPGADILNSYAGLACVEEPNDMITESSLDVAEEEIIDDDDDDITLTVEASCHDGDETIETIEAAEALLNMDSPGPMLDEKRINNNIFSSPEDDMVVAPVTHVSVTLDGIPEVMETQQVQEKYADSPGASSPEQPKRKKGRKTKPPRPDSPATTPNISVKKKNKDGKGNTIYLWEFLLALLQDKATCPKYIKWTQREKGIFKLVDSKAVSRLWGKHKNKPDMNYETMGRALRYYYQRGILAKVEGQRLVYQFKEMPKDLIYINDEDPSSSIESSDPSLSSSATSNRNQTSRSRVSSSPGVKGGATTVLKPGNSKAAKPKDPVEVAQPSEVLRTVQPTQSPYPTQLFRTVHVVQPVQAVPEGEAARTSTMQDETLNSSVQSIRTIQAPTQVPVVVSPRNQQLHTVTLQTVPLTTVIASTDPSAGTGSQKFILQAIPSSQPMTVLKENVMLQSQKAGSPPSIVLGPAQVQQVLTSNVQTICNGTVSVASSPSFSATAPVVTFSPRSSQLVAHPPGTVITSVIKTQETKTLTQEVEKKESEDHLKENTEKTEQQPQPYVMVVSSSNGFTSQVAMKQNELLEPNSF
# HSF1, sequence (Q00613 whole entry): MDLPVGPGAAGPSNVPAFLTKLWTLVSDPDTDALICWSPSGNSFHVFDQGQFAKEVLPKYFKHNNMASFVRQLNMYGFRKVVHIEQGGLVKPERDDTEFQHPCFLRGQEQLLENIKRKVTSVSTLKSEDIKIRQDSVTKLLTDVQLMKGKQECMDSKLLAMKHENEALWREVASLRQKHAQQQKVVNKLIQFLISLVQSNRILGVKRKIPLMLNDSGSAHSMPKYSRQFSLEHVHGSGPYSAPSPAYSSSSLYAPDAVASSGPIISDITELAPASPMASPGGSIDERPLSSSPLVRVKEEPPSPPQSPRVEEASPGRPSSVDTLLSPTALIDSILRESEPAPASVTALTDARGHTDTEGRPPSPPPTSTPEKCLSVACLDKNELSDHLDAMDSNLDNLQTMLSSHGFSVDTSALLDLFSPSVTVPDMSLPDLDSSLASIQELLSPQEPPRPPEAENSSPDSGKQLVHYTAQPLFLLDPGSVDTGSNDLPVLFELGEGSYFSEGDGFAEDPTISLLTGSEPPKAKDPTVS
# SPIB, sequence (Q01892 whole entry): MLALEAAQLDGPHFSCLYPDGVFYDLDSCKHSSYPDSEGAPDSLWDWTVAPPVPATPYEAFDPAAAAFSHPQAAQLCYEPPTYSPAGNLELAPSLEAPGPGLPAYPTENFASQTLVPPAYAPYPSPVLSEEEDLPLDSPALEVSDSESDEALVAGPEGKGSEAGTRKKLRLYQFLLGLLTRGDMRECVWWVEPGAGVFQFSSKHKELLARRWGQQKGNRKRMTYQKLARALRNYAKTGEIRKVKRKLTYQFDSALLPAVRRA
# ETV5, sequence (P41161 whole entry): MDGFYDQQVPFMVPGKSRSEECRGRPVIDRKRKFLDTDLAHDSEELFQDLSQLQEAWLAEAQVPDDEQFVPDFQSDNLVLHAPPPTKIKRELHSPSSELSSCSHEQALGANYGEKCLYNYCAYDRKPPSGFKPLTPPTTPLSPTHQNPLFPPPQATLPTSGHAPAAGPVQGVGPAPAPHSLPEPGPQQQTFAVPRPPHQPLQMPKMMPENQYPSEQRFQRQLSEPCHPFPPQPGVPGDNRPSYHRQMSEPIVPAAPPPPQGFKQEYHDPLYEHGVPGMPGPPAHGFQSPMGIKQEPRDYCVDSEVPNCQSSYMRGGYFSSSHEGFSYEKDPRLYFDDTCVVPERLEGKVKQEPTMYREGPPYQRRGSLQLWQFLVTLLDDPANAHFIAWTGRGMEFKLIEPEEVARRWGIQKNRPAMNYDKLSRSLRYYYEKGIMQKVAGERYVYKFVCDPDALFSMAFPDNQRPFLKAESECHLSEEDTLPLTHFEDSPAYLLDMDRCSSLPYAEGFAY
# ELF4, sequence (Q99607 whole entry): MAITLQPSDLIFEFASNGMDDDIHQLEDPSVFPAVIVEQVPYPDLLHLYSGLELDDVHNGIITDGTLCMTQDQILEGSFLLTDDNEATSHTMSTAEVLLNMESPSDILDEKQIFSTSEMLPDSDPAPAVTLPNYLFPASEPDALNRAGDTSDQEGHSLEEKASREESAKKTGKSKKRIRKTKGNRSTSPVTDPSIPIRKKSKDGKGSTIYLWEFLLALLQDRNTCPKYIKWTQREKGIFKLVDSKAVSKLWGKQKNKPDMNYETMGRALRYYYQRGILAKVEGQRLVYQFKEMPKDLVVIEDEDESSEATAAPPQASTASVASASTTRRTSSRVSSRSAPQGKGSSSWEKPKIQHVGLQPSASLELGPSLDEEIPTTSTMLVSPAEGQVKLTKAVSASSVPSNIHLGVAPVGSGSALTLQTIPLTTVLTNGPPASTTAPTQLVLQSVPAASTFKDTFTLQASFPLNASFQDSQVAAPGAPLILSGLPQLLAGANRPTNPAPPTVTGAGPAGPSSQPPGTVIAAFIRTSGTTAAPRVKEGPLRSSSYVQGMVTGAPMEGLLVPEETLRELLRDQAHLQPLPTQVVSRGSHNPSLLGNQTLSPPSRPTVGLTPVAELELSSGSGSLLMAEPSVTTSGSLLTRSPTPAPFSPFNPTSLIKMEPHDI
sequence,measurement,setting,value
CTTGTC,binding signal,[1],"1.17 fold enrichment (6-mer frequency, TF over GST control)"
same,binding signal,[2],"1.33 fold enrichment (6-mer frequency, TF over GST control)"
same,binding signal,[3],"1.32 fold enrichment (6-mer frequency, TF over GST control)"
same,binding signal,[4],"1.19 fold enrichment (6-mer frequency, TF over GST control)"
same,binding signal,[5],"1.22 fold enrichment (6-mer frequency, TF over GST control)"
same,binding signal,[6],"1.19 fold enrichment (6-mer frequency, TF over GST control)"
same,binding signal,[7],"1.35 fold enrichment (6-mer frequency, TF over GST control)"
same,binding signal,[8],"1.23 fold enrichment (6-mer frequency, TF over GST control)"
same,binding signal,[9],"1.34 fold enrichment (6-mer frequency, TF over GST control)"
same,binding signal,[10],"1.23 fold enrichment (6-mer frequency, TF over GST control)"
same,binding signal,[11],"1.34 fold enrichment (6-mer frequency, TF over GST control)"
same,binding signal,[12],"1.07 fold enrichment (6-mer frequency, TF over GST control)"
same,binding signal,[13],"1.14 fold enrichment (6-mer frequency, TF over GST control)"
same,binding signal,[14],"1.41 fold enrichment (6-mer frequency, TF over GST control)"
same,binding signal,[15],"1.33 fold enrichment (6-mer frequency, TF over GST control)"
same,binding signal,[16],"1.08 fold enrichment (6-mer frequency, TF over GST control)"
same,binding signal,[17],"1.32 fold enrichment (6-mer frequency, TF over GST control)"
same,binding signal,[18],"1.27 fold enrichment (6-mer frequency, TF over GST control)"
